# Laboratory results published in PubChem BioAssay (EPA / NIEHS).
# Values joined by “and” are separate entries in the source; they are usually repeats but may differ in a detail not shown here. Identical values can stand only once. Records with an inconclusive call do not appear. A structure can be active in one record and inactive in another. Active and inactive are the calls of the source. Rule for the calls, unless noted: active = hit-call score of the fitted dose curve at least 0.9, where 1 is the maximum; inconclusive = response in the unintended direction; inactive = score below 0.9.
# Tests used:
# [1] = ATG_XTT_Cytotoxicity: Cytotoxicity Assessment in the Attagene TRANS-FACTORIAL HepG2 Assay (AID 2283584);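 for AC50: cells exposed to compound for 24 h before reading; active means loss of viability signal versus DMSO baseline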
# Summary of the method: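 Cells: human HepG2, transiently transfected with MRTU reporter constructs. Exposure 24 h. Readout: XTT, cell number. Baseline/neg ctrl DMSO; loss-of-signal scored.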
# [2] = read-out: UDP glucuronosyltransferase (UGT1A1), UGT1A1 (gene 54658); test: LTEA_HepaRG_UGT1A1: Life Technologies and Expression Analysis (LTEA) Assay for UDP glucuronosyltransferase (UGT1A1) using HepaRG (AID 2283538; active = hit-call score of the fitted dose curve at least 0.9, where 1 is the maximum; inactive = score below 0.9); conditions: mRNA level, 48 h; actives raise or lower the signal
# Summary of the method: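 HepaRG cells, 0.5% DMSO vehicle, 48 h exposure in serum-free induction medium to 8-point half-log series topping at 100 uM, in duplicate. UGT1A1 mRNA by Fluidigm qRT-PCR, normalized to ACTB/GAPDH/POLR2A; bidirectional fit versus DMSO.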
# [3] = read-out: UDP glucuronosyltransferase (UGT1A6), UGT1A6 (gene 54578); test: LTEA_HepaRG_UGT1A6: Life Technologies and Expression Analysis (LTEA) Assay for UDP glucuronosyltransferase (UGT1A6) using HepaRG (AID 2283539; active = hit-call score of the fitted dose curve at least 0.9, where 1 is the maximum; inactive = score below 0.9); conditions: mRNA level, 48 h; actives raise or lower the signal
# Summary of the method: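 HepaRG, 48 h post-plating switch to serum-free induction medium; chemical 48 h, 100 uM top, half-log x8, duplicate, 0.5% DMSO. Phenobarbital 1mM induction control. UGT1A6 mRNA by TaqMan qRT-PCR; gain/loss fit vs DMSO.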
# [4] = read-out: X-box binding protein 1 (XBP1), XBP1 (gene 7494); test: LTEA_HepaRG_XBP1: Life Technologies and Expression Analysis (LTEA) Assay for X-box binding protein 1 (XBP1) using HepaRG (AID 2283540; active = hit-call score of the fitted dose curve at least 0.9, where 1 is the maximum; inactive = score below 0.9); conditions: mRNA level, 48 h; actives raise or lower the signal
# Summary of the method: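 Transcript levels of XBP1, measured by qRT-PCR and normalised to three housekeeping genes, were fitted bidirectionally relative to 0.5% DMSO controls. Human HepaRG cells received eight-point half-log dilutions from 100 uM for 48 h.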
# [5] = LTEA_HepaRG_LDH_cytotoxicity: Cytotoxicity Assessment in the Life Technologies and Expression Analysis (LTEA) Assay (AID 2283563);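 note: LDH activity released into spent culture medium as a marker of cell death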
# Summary of the method: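 Cells were thawed and plated for 48 h. Medium was then replaced with serum-free induction medium. Chemicals (8 half-log points, maximum 100 uM, 0.5% DMSO) were added in duplicate for 48 h, after which spent medium was assayed for LDH.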
# [6] = TOX21_p53_BLA_p2_viability: Viability Assessment in the Tox21 HCT-116 p53 Agonism Beta-lactamase Assay, Phase 2 (AID 2283591);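 note: compound exposure lasted 16 h at 37 °C; actives lower the ATP signal meaning cytotoxicity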
# Summary of the method: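 Cytotoxicity readout: CellTiter-Glo ATP luminescence, 30 min at room temperature, after the beta-lactamase read. Cells were HCT116 exposed 16 h at 37C to compounds pin-transferred at 217-fold dilution from DMSO stocks.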
# [7] = target: Cellular tumor antigen p53 (Homo sapiens) (UniProt P04637); test: TOX21_p53_BLA_p2_ratio: Tox21 HCT-116 p53 Agonism Beta-lactamase Assay, Ratio, Phase 2 (AID 2283592)
# Cellular tumor antigen p53 (Homo sapiens), sequence (P04637 whole entry, looked up): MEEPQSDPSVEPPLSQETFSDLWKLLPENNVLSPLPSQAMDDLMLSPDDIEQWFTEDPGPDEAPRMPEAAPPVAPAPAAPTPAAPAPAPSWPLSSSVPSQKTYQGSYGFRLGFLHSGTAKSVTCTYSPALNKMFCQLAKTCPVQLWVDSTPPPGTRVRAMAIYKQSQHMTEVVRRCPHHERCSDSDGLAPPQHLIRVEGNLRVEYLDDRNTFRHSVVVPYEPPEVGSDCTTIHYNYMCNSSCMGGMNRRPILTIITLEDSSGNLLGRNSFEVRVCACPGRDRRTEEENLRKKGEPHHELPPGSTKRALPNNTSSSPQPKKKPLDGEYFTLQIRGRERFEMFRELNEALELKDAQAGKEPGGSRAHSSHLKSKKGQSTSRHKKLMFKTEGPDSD
# Summary of the method: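 HCT116 p53-bla; 4000 cells/well; 5 h pre-incubation; cpd in DMSO, 217-fold dilution; 16 h 37C/5% CO2; CCF4-AM 2 h RT; Ex 405, Em 460/530 ratio; DMSO = baseline; positive fitting direction.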
# [8] = TOX21_p53_BLA_p3_viability: Viability Assessment in the Tox21 HCT-116 p53 Agonism Beta-lactamase Assay, Phase 3 (AID 2283593);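 note: cells exposed to compound for 16 h before reading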
# Summary of the method: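 Cellular ATP was quantified by CellTiter-Glo luminescence, read after 30 min at room temperature. Beforehand, HCT116 cells (4000/well) received compound 5 h post-seeding, 217-fold diluted from DMSO, then incubated 16 h at 37C.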
# [9] = target: Cellular tumor antigen p53 (Homo sapiens) (UniProt P04637); test: TOX21_p53_BLA_p3_ratio: Tox21 HCT-116 p53 Agonism Beta-lactamase Assay, Ratio, Phase 3 (AID 2283596)
# Summary of the method: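 HCT116 p53-bla cells (4000/well) given compound in DMSO (217-fold dilution) after 5 h, incubated 16 h at 37C. CCF4-AM substrate 2 h at room temperature; 460/530 nm emission ratio, gain fitted against DMSO.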
# [10] = TOX21_p53_BLA_p4_viability: Viability Assessment in the Tox21 HCT-116 p53 Agonism Beta-lactamase Assay, Phase 4 (AID 2283597);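 note: hits lower the luminescence signal meaning cytotoxicity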
# Summary of the method: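 Cells plated, 5 h pre-incubation; DMSO compounds pinned (217-fold dilution); 16 h, 37C/5% CO2; CCF4-AM 2 h RT; CellTiter-Glo 30 min RT; luminescence read.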
smiles,measurement,setting,value
CC(CO)(CO)[N+](=O)[O-],outcome,[1],inactive
O=C(O)c1ccc(C(=O)O)c(C(=O)O)c1,outcome,[1],inactive
CC/C(=C(\c1ccccc1)c1ccc(OCCN(C)C)cc1)c1ccccc1,AC50,[2],32.1 µM (active)
same,outcome,[2],inactive
same,AC50,[3],45.8 µM (active)
same,outcome,[3],inactive
same,AC50,[4],45.8 µM (active) and 96.2 µM (active)
same,AC50,[5],63.5 µM (active) and 73.5 µM (active)
same,outcome,[1],inactive
same,AC50,[6],33.7 µM (active) and 69.5 µM (active) and 35.2 µM (active)
same,outcome,[6],inactive
same,AC50,[7],47.8 µM (active) and 84.4 µM (active) and 43.5 µM (active)
same,outcome,[7],inactive
same,AC50,[8],74.8 µM (active) [middle of 5 runs]
same,AC50,[9],86.9 µM (active) [middle of 4 runs]
same,outcome,[9],inactive
C=C1CC[C@H]2O[C@]2(C)CC[C@@H]2[C@@H]1CC2(C)C,outcome,[1],inactive
CCCC[N+](C)(CCCC)CCCC,outcome,[1],inactive
c1ccc2c(c1)-c1ccc3ccc4cccc5cc-2c1c3c45,outcome,[1],inactive
NS(=O)(=O)c1cc(C(=O)O)c(NCc2ccco2)cc1Cl,outcome,[1],inactive
OC[C@H]1O[C@@H](O[C@H]2[C@H](O)[C@@H](O)[C@H](O)O[C@@H]2CO)[C@H](O)[C@@H](O)[C@H]1O,outcome,[1],inactive
same,outcome,[6],inactive
CCOC(=O)C=Cc1ccccc1,outcome,[1],inactive
same,outcome,[6],inactive
same,outcome,[7],inactive
same,outcome,[8],inactive
same,outcome,[9],inactive
CCC(C)(C)c1cc(O)c(C(C)(C)CC)cc1O,outcome,[1],inactive
same,outcome,[6],inactive
same,outcome,[7],inactive
same,outcome,[8],inactive
same,outcome,[9],inactive
CCC(=O)OC/C=C(\C)CCC=C(C)C,outcome,[1],inactive
C[N+](C)(C)CCO,outcome,[1],inactive
COc1ccccc1O,outcome,[1],inactive
same,outcome,[6],inactive
same,outcome,[7],inactive
same,outcome,[8],inactive
same,outcome,[9],inactive
OCCN1CCOCC1,outcome,[1],inactive
COc1ccc(OC)cc1,outcome,[1],inactive
same,outcome,[6],inactive
same,outcome,[7],inactive
same,outcome,[8],inactive
same,outcome,[9],inactive
CCCOC(=O)CC,outcome,[1],inactive
C1COCO1,outcome,[1],inactive
NC(=O)c1c(Cl)cccc1Cl,outcome,[1],inactive
CCCCCCCCCCOC(=O)c1ccccc1C(=O)OCCCCCCCC,outcome,[1],inactive
CCCCCCCCOC(=O)c1ccc(O)cc1,AC50,[1],100 µM (active)
same,outcome,[1],inactive
FC(F)(F)c1ccc(Cl)c(Cl)c1,outcome,[1],inactive
same,outcome,[6],inactive
same,outcome,[7],inactive
same,outcome,[8],inactive
same,outcome,[9],inactive
c1ccc2scnc2c1,outcome,[1],inactive
same,outcome,[6],inactive
same,outcome,[7],inactive
same,outcome,[8],inactive
same,outcome,[9],inactive
CCCC1CCC(=O)CC1,outcome,[1],inactive
CCn1cc(C(=O)O)c(=O)c2ccc(C)nc21,outcome,[1],inactive
CCCc1ccc(O)cc1,outcome,[1],inactive
same,outcome,[6],inactive
same,outcome,[7],inactive
same,outcome,[8],inactive
CCCCC/C=C\C=C\C(=O)OCC,outcome,[1],inactive
same,AC50,[6],68.7 µM (active)
same,AC50,[7],75.6 µM (active)
same,AC50,[8],49.1 µM (active)
same,outcome,[9],inactive
CCCCOCCOC(=O)c1ccccc1C(=O)OCCOCCCC,outcome,[1],inactive
same,outcome,[6],inactive
same,outcome,[7],inactive
same,outcome,[8],inactive
same,outcome,[9],inactive
same,outcome,[10],inactive
NC(=O)NC(N)=O,outcome,[1],inactive
same,outcome,[6],inactive
same,outcome,[7],inactive
same,outcome,[8],inactive
same,outcome,[9],inactive
O=C(O)c1cc2ccccc2cc1O,outcome,[1],inactive
C=CC(=O)OCC(CO)(COC(=O)C=C)COC(=O)C=C,outcome,[1],inactive
OCCCO,outcome,[1],inactive
CCC=C(C)C=O,outcome,[1],inactive
Cc1cc(O)c(C)c(C)c1O,outcome,[1],inactive
O=C1CCCCCCCCCCCC(=O)OCCO1,outcome,[1],inactive
N#CCCNCCC#N,outcome,[1],inactive
C[C@H](CCC(=O)O)[C@H]1CC[C@H]2[C@@H]3CC[C@@H]4C[C@H](O)CC[C@]4(C)[C@H]3CC[C@]12C,outcome,[1],inactive
same,AC50,[6],16.3 µM (active) and 14.2 µM (active)
same,AC50,[7],21.8 µM (active)
same,outcome,[7],inactive
same,AC50,[8],31.4 µM (active) and 30 µM (active)
same,AC50,[9],31.1 µM (active)
same,outcome,[9],inactive
same,AC50,[10],13.5 µM (active)
same,outcome,[10],inactive
CC1=CC(O)CC(C)(C)C1 (stereo not given),outcome,[1],inactive
same,outcome,[6],inactive
same,outcome,[7],inactive
c1ccc(OCCOc2ccccc2)cc1,outcome,[1],inactive
same,outcome,[6],inactive
same,outcome,[7],inactive
same,outcome,[8],inactive
same,outcome,[9],inactive
same,outcome,[10],inactive
CC(C)(C)c1ccc(S)cc1,outcome,[1],inactive
same,outcome,[6],inactive
NC(N)=NC(N)=NCCc1ccccc1,outcome,[1],inactive
same,outcome,[6],inactive
same,AC50,[7],20.4 µM (active)
same,outcome,[7],inactive
same,outcome,[8],inactive
same,AC50,[9],30.6 µM (active)
same,outcome,[9],inactive
same,outcome,[10],inactive
NNC(=O)OCc1ccccc1,outcome,[1],inactive
Cc1ccc(C(C)(C)O)cc1,outcome,[1],inactive
same,outcome,[6],inactive
same,outcome,[7],inactive
CCCCCC(=O)O[C@]1(C(C)=O)CC[C@H]2[C@@H]3CCC4=CC(=O)CC[C@]4(C)[C@H]3CC[C@@]21C,outcome,[1],inactive
same,outcome,[6],inactive
same,outcome,[7],inactive
same,outcome,[8],inactive
same,outcome,[9],inactive
same,outcome,[10],inactive
O=C(O)c1cccc(Cl)n1,outcome,[1],inactive
same,outcome,[6],inactive
